According to PubChem BioAssay (NCI):
Where “and” joins values, the source holds several entries; their conditions need not be identical. Equal entries are not always repeated. About 83,000 compounds went through this panel and 20% of them were active in at least one assay; those are over-represented in the sample as a whole.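 The endpoint reported here, percent growth, reads 100 for growth as untreated, 0 for no net growth and -100 for all cells dead.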 Calls of active or inactive are those of the source. The calls were made as follows: active = growth percent below 10; inactive = the rest.

Tests used:
Assay in all cases: NCI-60 one-dose screen, 48 h (100 = growth as untreated, 0 = no growth, -100 = all killed)
Settings in all cases: 10 µM unless noted
HCT-15 colon = tested on: HCT-15 colon
HT29 colon = tested on: HT29 colon
SNB-75 CNS = tested on: SNB-75 CNS
SNB-19 CNS = tested on: SNB-19 CNS
U251 CNS = tested on: U251 CNS
PC-3 prostate = tested on: PC-3 prostate
SK-MEL-5 melanoma = tested on: SK-MEL-5 melanoma
UACC-62 melanoma = tested on: UACC-62 melanoma
LOX IMVI melanoma = tested on: LOX IMVI melanoma
SK-MEL-28 melanoma = tested on: SK-MEL-28 melanoma
EKVX NSCLC = tested on: EKVX NSCLC
SN12C renal = tested on: SN12C renal
TK-10 renal = tested on: TK-10 renal
CAKI-1 renal = tested on: CAKI-1 renal
A498 renal = tested on: A498 renal
CCRF-CEM leukemia = tested on: CCRF-CEM leukemia
MOLT-4 leukemia = tested on: MOLT-4 leukemia
UO-31 renal = tested on: UO-31 renal
ACHN renal = tested on: ACHN renal
SK-MEL-2 melanoma = tested on: SK-MEL-2 melanoma

| SMILES | growth (HCT-15 colon) | growth (HT29 colon) | growth (SNB-75 CNS) | growth (SNB-19 CNS) | growth (U251 CNS) | growth (PC-3 prostate) | growth (SK-MEL-5 melanoma) | growth (UACC-62 melanoma) | growth (LOX IMVI melanoma) | growth (SK-MEL-28 melanoma) | growth (EKVX NSCLC) | growth (SN12C renal) | growth (TK-10 renal) | growth (CAKI-1 renal) | growth (A498 renal) | growth (CCRF-CEM leukemia) | growth (MOLT-4 leukemia) | growth (UO-31 renal) | growth (ACHN renal) | growth (SK-MEL-2 melanoma) |
| --- | --- | --- | --- | --- | --- | --- | --- | --- | --- | --- | --- | --- | --- | --- | --- | --- | --- | --- | --- | --- |
| CC(=O)C[n+]1cccc2c3ccccc3ccc21 | 97.5% (inactive) | 93.4% (inactive) | 113% (inactive) | 69.8% (inactive) | 59.9% (inactive) | 85.1% (inactive) | 56.6% (inactive) | 73.3% (inactive) | 99.8% (inactive) | 95.6% (inactive) | 56.6% (inactive) | 80.1% (inactive) | 101% (inactive) | 94.1% (inactive) | 110% (inactive) | 65.5% (inactive) | 53.9% (inactive) | – | – | – |
| NS(=O)(=O)c1ccc(Nc2nc(N/N=C/c3cc(Br)c(O)c(Br)c3)nc(Nc3ccccc3)n2)cc1 | 80.5% (inactive) | 32.1% (inactive) | 25.7% (inactive) | 14.9% (inactive) | 27.6% (inactive) | 57.7% (inactive) | -26.6% (active) | -26.6% (active) | -23.5% (active) | 34.4% (inactive) | 86.3% (inactive) | 46.3% (inactive) | 113% (inactive) | 94.4% (inactive) | 102% (inactive) | 10.5% (inactive) | -8.36% (active) | 85.3% (inactive) | – | – |
| CC1CCc2c(sc3nc(SCC(=O)c4cccc(Br)c4)n(-c4ccccc4)c(=O)c23)C1 (stereo not given) | 41% (inactive) | 21.6% (inactive) | 54.9% (inactive) | 64.8% (inactive) | -25.5% (active) | 56.6% (inactive) | 66% (inactive) | 89.8% (inactive) | 45.2% (inactive) | 73.5% (inactive) | 66.2% (inactive) | 32.8% (inactive) | -21.6% (active) | 6.39% (active) | 114% (inactive) | 35.3% (inactive) | 28.6% (inactive) | 16.6% (inactive) | -60.6% (active) | – |
| CC1(C)CC(=O)C2=C(C1)OC(N)=C(c1nc3ccccc3[nH]1)C2c1ccc(Cl)cc1 (stereo not given) | 39.8% (inactive) and 106% (inactive) | 86.8% (inactive) and 115% (inactive) | 65.4% (inactive) and 124% (inactive) | 50% (inactive) and 99.9% (inactive) | 45.1% (inactive) and 112% (inactive) | 35.6% (inactive) and 107% (inactive) | -40.8% (active) and 104% (inactive) | -22.9% (active) and 94.3% (inactive) | – | 30.1% (inactive) and 109% (inactive) | 57% (inactive) and 100% (inactive) | 79.7% (inactive) and 105% (inactive) | 71.7% (inactive) and 106% (inactive) | 63.9% (inactive) and 103% (inactive) | 66.9% (inactive) and 149% (inactive) | 31.8% (inactive) and 102% (inactive) | 17.6% (inactive) and 103% (inactive) | 71.2% (inactive) and 86.4% (inactive) | 62.4% (inactive) and 106% (inactive) | 43.5% (inactive) and 112% (inactive) |
| CC[C@]12C=CCN3CC[C@@]4(c5ccc(OC)cc5N(C)[C@H]4[C@@](O)(C(=O)OC)[C@@H]1OC(=O)CCC[P+](c1ccc(OC)cc1)(c1ccc(OC)cc1)c1ccc(OC)cc1)[C@@H]32 | -86.3% (active) | -84.3% (active) | -34% (active) | -96.7% (active) | -93.7% (active) | -78.8% (active) | -99.6% (active) | -97.1% (active) | -96.4% (active) | -96.3% (active) | -85% (active) | -93.4% (active) | -90.7% (active) | -93.4% (active) | -83.2% (active) | -71.2% (active) | -36.7% (active) | -56.8% (active) | -95.8% (active) | – |
| CC1=C(C(=O)Nc2ccccc2)C(c2cccc(Cl)c2Cl)n2c(nc3ccccc32)N1 (stereo not given) | 35.5% (inactive) | 22.1% (inactive) | 47.2% (inactive) | 67.5% (inactive) | 57.2% (inactive) | 18.1% (inactive) | 46.7% (inactive) | 46.7% (inactive) | 49.5% (inactive) | 65.5% (inactive) | 46.3% (inactive) | 53.4% (inactive) | 57.8% (inactive) | 36.4% (inactive) | 35% (inactive) | 29.8% (inactive) | 7.7% (active) | 33.7% (inactive) | 42.5% (inactive) | – |
| COc1ccc(N=Nc2c(N)nn3c(-c4cc5cc(Br)ccc5oc4=O)ccnc23)cc1 | 29.9% (inactive) | 32.9% (inactive) | -14.8% (active) | 2.33% (active) | -12.3% (active) | 44.9% (inactive) | -14.2% (active) | 30.7% (inactive) | 26.4% (inactive) | 28.8% (inactive) | 34.8% (inactive) | 17.6% (inactive) | 62% (inactive) | 12% (inactive) | 36.1% (inactive) | 96.2% (inactive) | 85.6% (inactive) | 8.11% (active) | -21.2% (active) | – |
